Source: PubChem BioAssay
Calls of active or inactive are those of the source.

Legend:
Albumin (Bos taurus) = Albumin (Bos taurus) (UniProt P02769); experiment: compounds binding labelled BSA control protein – biochemical, small-molecule microarray, Alexa647 label, 635/667 nm fluorescence, artefact control for SMM control protein annotation, profiling panel (AID 1118); settings: BSA-A647 binding, fluorescence 635 nm, higher = more signal;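 note: score merges 667 nm emission intensity and signal-to-noise per printed compound spot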
[1] = probe aXIP binding to arrayed compounds – biochemical, NeuroSMM set, 635/667 nm fluorescence, primary screen (AID 1119); settings: small-molecule microarray, higher = more signal, called active from +8 up or from −8 down;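 note: probe is the protein aXip251-270 applied at 1 µg/mL to compound-printed slides; binding of probe to printed compounds measured as 667 nm fluorescence plus signal to noise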
[2] = probe aNOTCH3 binding on compound microarray – biochemical, small-molecule microarray, 635/667 nm fluorescence, primary screen (AID 1120); settings: higher = more signal;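 note: probe is a biotin-tagged antibody raised against NOTCH3 rather than NOTCH3 protein; score merges spot fluorescence near 667 nm with spot signal to noise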
[3] = probe aNOTCH2 binding on compound microarray – biochemical, small-molecule microarray, 635/667 nm fluorescence, primary screen (AID 1121); settings: higher = more signal;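 note: score merges feature fluorescence read at 667 nm with its signal to noise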
[4] = biological target: Carbonic anhydrase 2 (Homo sapiens) (UniProt P00918); experiment: compounds binding carbonic anhydrase 2 – biochemical, small-molecule microarray, Alexa647-labelled CAII, profiling panel (AID 1122); settings: CAII-A647 binding fluorescence, higher = more signal
[5] = COS7 lysate on small-molecule microarray, probe aHis, 635 nm (AID 1123); settings: COS7 cell lysate, fluorescence, higher = more signal;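 note: z-score combines 667nm fluorescence intensity with signal-to-noise per printed compound spot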
[6] = probe aLAP1 signal on lysate-treated microarray – cell lysate, small-molecule microarray, COS7 lysate, primary screen (AID 1124); settings: probe aLAP1, fluorescence, higher = more signal;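 note: lysate comes from COS7 cells expressing LAP1 and is applied at 0.3 µg/mL; score merges spot fluorescence near 667 nm with signal-to-noise over triplicate slides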
Sam68 (KHDRBS1) = experiment: compounds binding KHDRBS1 protein – biochemical, small-molecule microarray, 635 nm fluorescence, primary screen (AID 1125); settings: higher = more signal;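 note: score merges 667 nm channel intensity with signal to noise over triplicate slides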
[7] = test system: Chordin-like protein 2 (CHRDL2); experiment: compounds binding chordin-like 2 – biochemical, small-molecule microarray, 635 nm fluorescence, primary screen (AID 1126); settings: fluorescence 635 nm, higher = more signal;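 note: printed compound slides probed with Chrdl2 protein at 4 µg/mL for 1 h at 4 C; score merges 667 nm emission intensity with signal to noise over three replicate slides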
[8] = biological target: Concanavalin-A (Canavalia ensiformis) (UniProt P02866); experiment: compounds binding concanavalin A lectin – biochemical, small-molecule microarray, Alexa647 label, 635 nm, artefact control for SMM control protein annotation, primary screen (AID 1127); settings: ConA-A647 binding fluorescence, higher = more signal;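 note: z combines 667 nm emission intensity with signal-to-noise across three replicate slides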
[9] = compounds binding Alexa647 anti-His antibody – biochemical, small-molecule microarray, 635 nm fluorescence, artefact control for SMM control protein annotation, primary screen (AID 1128); settings: higher = more signal;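 note: score merges feature fluorescence with signal-to-noise for each printed compound spot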
[10] = test system: Human papillomavirus type 1a E7 protein (residues 1-88); experiment: HPV1a E7 small-molecule binders, primary screen, biochemical, small-molecule microarray, residues 1-88, 635 nm (AID 1129); settings: small-molecule microarray binding, fluorescence 635 nm; higher = more signal
[11] = biological target: Focal adhesion kinase 1 (Homo sapiens) (UniProt Q05397); experiment: PTK2 protein binding on printed compound slides – biochemical, small-molecule microarray, 635/667 nm fluorescence, BSA, DTT, primary screen (AID 1130); settings: 635 nm fluorescence, higher = more signal;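 note: composite of spot emission at 667 nm and signal to noise over triplicate slides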
[12] = test system: Fibrinogen (Alexa647-labelled); experiment: Alexa647-fibrinogen binding to printed small molecules – biochemical, small-molecule microarray, 635/667 nm fluorescence, artefact control for SMM control-protein annotation, profiling panel (AID 1131); settings: fibrinogen-A647 binding fluorescence, higher = more signal;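 note: z-score merges 667 nm fluorescence with per-spot signal-to-noise over triplicate slides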
[13] = biological target: Follistatin (Homo sapiens) (UniProt P19883); experiment: FST protein binding to printed compounds – biochemical, small-molecule microarray, 635/667 nm fluorescence, primary screen (AID 1132); settings: 635 nm fluorescence, higher = more signal
[14] = biological target: Fibroblast growth factor 2 (Homo sapiens) (UniProt P09038); experiment: basic fibroblast growth factor binding to printed compounds – biochemical, small-molecule microarray, 635/667 nm fluorescence, primary screen (AID 1133); settings: FGF2, fluorescence 635/667, higher = more signal
[15] = JC-1 mitochondrial potential readout, lung cancer cells – cell-based, A549, JC-1 fluorescence, basal, 24 h, 100 nL, profiling panel (AID 1138); settings: higher = more signal;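 note: A549 lung adenocarcinoma cells under basal conditions with no added stimulus; test concentration not given here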
Lefty1 = Lefty1 protein binding to printed compounds – biochemical, small-molecule microarray, 635/667 nm fluorescence, primary screen (AID 1139); settings: fluorescence 635/667, higher = more signal
[16] = test system: wheat germ agglutinin (Triticum aestivum), Alexa647-labelled; experiment: Alexa647-WGA lectin binding to printed small molecules – biochemical, small-molecule microarray, 635/667 nm fluorescence, artefact control for SMM control-protein annotation, profiling panel (AID 1140); settings: WGA-A647 binding, 635 nm fluorescence, higher = more signal;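 note: score merges 667 nm feature emission with signal to noise over triplicate slides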
[17] = biological target: Luciferin 4-monooxygenase (Photinus pyralis) (UniProt P08659); experiment: inhibition of purified Photinus pyralis luciferase – biochemical, luminescence, purified enzyme, 2006 set, primary screen (AID 1141); settings: purified firefly luciferase, SteadyGlo luminescence, 30 min; higher = more signal, called active from +8 up or from −8 down;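 note: cell-free assay with purified firefly luciferase at 100 ng per well in PBS; test concentration not given here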
Sequence of Luciferin 4-monooxygenase (Photinus pyralis) (P08659 whole entry, looked up): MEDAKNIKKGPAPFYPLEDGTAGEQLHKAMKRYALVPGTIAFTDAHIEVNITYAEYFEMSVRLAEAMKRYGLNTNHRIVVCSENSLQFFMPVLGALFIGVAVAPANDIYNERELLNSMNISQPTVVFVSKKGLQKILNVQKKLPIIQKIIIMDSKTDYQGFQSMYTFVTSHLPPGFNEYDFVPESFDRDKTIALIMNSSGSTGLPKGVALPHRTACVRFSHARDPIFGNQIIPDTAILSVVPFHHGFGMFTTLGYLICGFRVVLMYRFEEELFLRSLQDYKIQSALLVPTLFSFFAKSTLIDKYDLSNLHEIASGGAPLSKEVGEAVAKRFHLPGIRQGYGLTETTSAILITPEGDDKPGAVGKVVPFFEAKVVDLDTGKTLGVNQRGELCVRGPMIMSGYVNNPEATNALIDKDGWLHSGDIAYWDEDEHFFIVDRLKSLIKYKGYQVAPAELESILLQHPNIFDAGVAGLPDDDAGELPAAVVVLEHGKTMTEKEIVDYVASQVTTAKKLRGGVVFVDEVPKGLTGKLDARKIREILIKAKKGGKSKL

Sequence of Focal adhesion kinase 1 (Homo sapiens) (Q05397 whole entry, looked up): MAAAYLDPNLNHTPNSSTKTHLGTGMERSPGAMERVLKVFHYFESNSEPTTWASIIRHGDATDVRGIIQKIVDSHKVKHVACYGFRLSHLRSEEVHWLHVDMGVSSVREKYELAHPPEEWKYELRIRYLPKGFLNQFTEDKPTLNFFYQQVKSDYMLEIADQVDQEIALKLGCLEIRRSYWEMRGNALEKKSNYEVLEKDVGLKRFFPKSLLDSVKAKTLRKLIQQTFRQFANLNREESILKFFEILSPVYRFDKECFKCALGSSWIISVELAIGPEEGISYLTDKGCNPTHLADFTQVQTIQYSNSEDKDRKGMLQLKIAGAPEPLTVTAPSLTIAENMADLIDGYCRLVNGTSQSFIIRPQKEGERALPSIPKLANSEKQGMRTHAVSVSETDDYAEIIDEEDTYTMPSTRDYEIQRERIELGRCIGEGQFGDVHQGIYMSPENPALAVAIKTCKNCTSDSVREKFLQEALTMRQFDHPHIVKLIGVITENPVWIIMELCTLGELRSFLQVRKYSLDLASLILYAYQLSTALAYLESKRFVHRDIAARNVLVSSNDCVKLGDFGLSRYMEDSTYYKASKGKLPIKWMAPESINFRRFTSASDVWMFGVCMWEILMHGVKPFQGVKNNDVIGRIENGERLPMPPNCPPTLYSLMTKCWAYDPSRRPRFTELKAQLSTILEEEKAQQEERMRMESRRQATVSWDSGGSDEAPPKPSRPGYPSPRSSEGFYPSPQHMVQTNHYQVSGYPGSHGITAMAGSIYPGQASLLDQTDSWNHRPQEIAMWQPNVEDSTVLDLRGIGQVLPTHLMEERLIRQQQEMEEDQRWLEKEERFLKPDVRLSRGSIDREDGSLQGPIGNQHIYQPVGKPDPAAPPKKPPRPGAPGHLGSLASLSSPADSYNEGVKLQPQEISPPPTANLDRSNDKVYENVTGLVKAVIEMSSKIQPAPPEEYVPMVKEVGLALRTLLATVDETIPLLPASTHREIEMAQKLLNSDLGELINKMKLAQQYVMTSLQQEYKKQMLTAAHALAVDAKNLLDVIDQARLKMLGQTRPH
Sequence of Albumin (Bos taurus) (P02769 whole entry, looked up): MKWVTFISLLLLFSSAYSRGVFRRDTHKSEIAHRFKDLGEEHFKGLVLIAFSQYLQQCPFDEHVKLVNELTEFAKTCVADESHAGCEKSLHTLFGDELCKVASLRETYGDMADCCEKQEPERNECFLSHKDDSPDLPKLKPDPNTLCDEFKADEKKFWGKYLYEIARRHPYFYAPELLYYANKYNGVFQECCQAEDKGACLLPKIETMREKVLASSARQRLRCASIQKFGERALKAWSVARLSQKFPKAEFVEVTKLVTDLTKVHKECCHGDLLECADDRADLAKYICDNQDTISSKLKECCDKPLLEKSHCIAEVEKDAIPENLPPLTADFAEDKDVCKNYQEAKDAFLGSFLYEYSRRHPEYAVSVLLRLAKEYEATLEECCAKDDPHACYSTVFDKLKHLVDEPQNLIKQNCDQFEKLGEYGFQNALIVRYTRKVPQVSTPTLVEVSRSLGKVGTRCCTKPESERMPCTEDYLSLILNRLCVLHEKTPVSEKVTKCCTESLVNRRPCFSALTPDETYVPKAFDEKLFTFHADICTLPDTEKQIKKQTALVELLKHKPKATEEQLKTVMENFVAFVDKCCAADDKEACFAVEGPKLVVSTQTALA
Sequence of Concanavalin-A (Canavalia ensiformis) (P02866 whole entry, looked up): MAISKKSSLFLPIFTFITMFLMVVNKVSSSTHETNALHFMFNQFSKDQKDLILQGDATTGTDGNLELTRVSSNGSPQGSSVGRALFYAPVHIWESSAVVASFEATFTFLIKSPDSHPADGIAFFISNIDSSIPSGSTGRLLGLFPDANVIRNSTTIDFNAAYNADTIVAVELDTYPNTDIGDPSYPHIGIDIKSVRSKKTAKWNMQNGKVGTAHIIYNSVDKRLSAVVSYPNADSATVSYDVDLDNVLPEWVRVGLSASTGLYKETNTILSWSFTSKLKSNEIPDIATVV
Sequence of Follistatin (Homo sapiens) (P19883 whole entry, looked up): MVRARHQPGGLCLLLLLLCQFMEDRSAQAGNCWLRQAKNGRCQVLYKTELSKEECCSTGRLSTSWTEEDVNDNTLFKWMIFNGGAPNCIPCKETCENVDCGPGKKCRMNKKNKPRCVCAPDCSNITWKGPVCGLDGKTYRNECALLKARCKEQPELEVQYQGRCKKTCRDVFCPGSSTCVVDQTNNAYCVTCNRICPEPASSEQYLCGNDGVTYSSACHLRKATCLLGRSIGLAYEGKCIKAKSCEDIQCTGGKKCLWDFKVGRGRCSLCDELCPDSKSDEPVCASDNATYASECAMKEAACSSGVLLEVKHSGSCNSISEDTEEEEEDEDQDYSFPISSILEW
Sequence of Fibroblast growth factor 2 (Homo sapiens) (P09038 whole entry, looked up): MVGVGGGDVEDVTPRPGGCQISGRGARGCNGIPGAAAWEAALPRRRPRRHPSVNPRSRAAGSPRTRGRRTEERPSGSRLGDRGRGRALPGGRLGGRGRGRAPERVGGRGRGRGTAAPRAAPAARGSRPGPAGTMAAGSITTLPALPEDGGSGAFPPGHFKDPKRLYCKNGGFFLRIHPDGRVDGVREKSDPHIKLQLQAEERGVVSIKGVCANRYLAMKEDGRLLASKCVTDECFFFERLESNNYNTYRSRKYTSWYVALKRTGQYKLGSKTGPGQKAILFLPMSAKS

In the case of `CCOC(=O)C[C@H]1[C@H](OC(=O)c2ccc(C(=O)c3ccccc3)cc2)[C@@H](NC(=O)c2ccc(-c3ccccc3)cc2)c2cc(OCCCO)ccc2N1C(=O)c1ccccc1`, the composite z-score (Albumin (Bos taurus)) is reported as 0.0256, the composite Z-score [1] is reported as 2.04 (inactive) and the composite z-score [2] is reported as -0.0411. The composite z-score [3] was -0.11, the composite z-score [4] was 0.0733 and the composite z-score [5] was 1.31. For the same compound, the composite z-score [6] was 0.032, the composite z-score (Sam68 (KHDRBS1)) was 1.31 and the composite z-score [7] was 0.303. It also gave a composite z-score [8] of 0.989, a composite z-score [9] of 0.256 and a composite z-score [10] of 0.87. For the same compound, the composite z-score [11] was 0.644, the composite z-score [12] was 0.803 and the composite z-score [13] was 0.559. It also gave a composite z-score [14] of 0.59, a z-score [15] of -0.187 and a composite z-score (Lefty1) of 0.712. The composite z-score [16] was 0.131 and the z-score [17] was -0.265 (inactive).
In the case of `NC(=O)[C@@H]1[C@H]2C(=O)O[C@H](c3ccccc3)[C@H](c3ccccc3)N2[C@H](c2ccc(O)cc2)[C@@]12C(=O)Nc1ccc(C#CC3(O)CCCCCC3)cc12`, the composite z-score (Albumin (Bos taurus)) is reported as -0.425, the composite Z-score [1] is reported as 0.339 (inactive) and the composite z-score [2] is reported as -0.15. The composite z-score [3] was -0.175, the composite z-score [4] was 0.792 and the composite z-score [5] was 0.514. The composite z-score [6] was -0.107, the composite z-score (Sam68 (KHDRBS1)) was -0.427 and the composite z-score [7] was -0.571. It also gave a composite z-score [8] of -0.107, a composite z-score [9] of 0.6 and a composite z-score [10] of -0.239. For the same compound, the composite z-score [11] was -0.205, the composite z-score [12] was -0.819 and the composite z-score [13] was -0.0584. For the same compound, the composite z-score [14] was -0.384, the z-score [15] was -1.06 and the composite z-score (Lefty1) was -0.502. The composite z-score [16] was -0.0999 and the z-score [17] was -0.869 (inactive).
With `C=CCOC(=O)[C@H]1[C@@H]2C(=O)O[C@@H](c3ccccc3)[C@@H](c3ccccc3)N2[C@@H](c2ccc(OCCOC(=O)[C@@H]3C[C@@H]4C(=O)N[C@@H](CCCCN(C)C)C(=O)N4[C@@H]3c3ccc(O)cc3)cc2)[C@]12C(=O)Nc1ccc(I)cc12` the composite z-score (Albumin (Bos taurus)) was -0.342, the composite Z-score [1] was 0.711 (inactive) and the composite z-score [2] was -0.0111. For the same compound, the composite z-score [3] was -0.18, the composite z-score [4] was 0.574 and the composite z-score [5] was 1.66. It also gave a composite z-score [6] of 0.278, a composite z-score (Sam68 (KHDRBS1)) of 1.3 and a composite z-score [7] of 1.24. The composite z-score [8] was 1.15, the composite z-score [9] was 2.26 and the composite z-score [10] was 1.22. It also gave a composite z-score [11] of 0.565, a composite z-score [12] of 0.733 and a composite z-score [13] of 1.16. For the same compound, the composite z-score [14] was 1.57, the z-score [15] was -1.63 and the composite z-score (Lefty1) was 1.54. For the same compound, the composite z-score [16] was 0.81 and the z-score [17] was -4.39 (inactive).
With `C=CCN1C(=O)[C@@]2(O[C@@H](CCO)[C@H]([Si](C)(C)c3ccc(OC)cc3)[C@H]2C)c2cc(NC(=O)c3ccc(OC)cc3)ccc21` the composite z-score (Albumin (Bos taurus)) was 0.317, the composite Z-score [1] was -0.265 (inactive) and the composite z-score [2] was -0.0006. For the same compound, the composite z-score [3] was -0.0836, the composite z-score [4] was 0.187 and the composite z-score [5] was 0.244. It also gave a composite z-score [6] of 0.0327, a composite z-score (Sam68 (KHDRBS1)) of 1.18 and a composite z-score [7] of 0.927. For the same compound, the composite z-score [8] was 1.03, the composite z-score [9] was 0.919 and the composite z-score [10] was 0.563. For the same compound, the composite z-score [11] was -0.0376, the composite z-score [12] was 0.259 and the composite z-score [13] was 1.38. It also gave a composite z-score [14] of 1.2, a z-score [15] of 2.81 and a composite z-score (Lefty1) of 0.763. For the same compound, the composite z-score [16] was 0.458 and the z-score [17] was -1.26 (inactive).
In the case of `O=C1O[C@H](c2ccccc2)[C@H](c2ccccc2)N2[C@H]1[C@@H](C(=O)Nc1nc3ccccc3s1)[C@]1(C(=O)Nc3ccc(C#CC4(O)CCCCCC4)cc31)[C@H]2c1ccc(OCCO)cc1`, the composite z-score (Albumin (Bos taurus)) is reported as 0.8, the composite Z-score [1] is reported as 0.905 (inactive) and the composite z-score [2] is reported as -0.0562. It also gave a composite z-score [3] of 0.146, a composite z-score [4] of 0.219 and a composite z-score [5] of 1.46. The composite z-score [6] was 1.7, the composite z-score (Sam68 (KHDRBS1)) was 1.3 and the composite z-score [7] was 0.508. It also gave a composite z-score [8] of 1.11, a composite z-score [9] of 2 and a composite z-score [10] of 1.14. It also gave a composite z-score [11] of 0.429, a composite z-score [12] of 0.976 and a composite z-score [13] of 1.43. For the same compound, the composite z-score [14] was 1.39, the z-score [15] was -2.27 and the composite z-score (Lefty1) was 1.05. The composite z-score [16] was 0.921 and the z-score [17] was -2.79 (inactive).
In the case of `CC(CO)N1C(=O)[C@@H]2C3C(=O)OCCC/C=C\[C@H]3OC23C=CCN(c2ccc4ccccc4c2)C(=O)[C@@H]13` (stereo not given in full), the composite z-score (Albumin (Bos taurus)) is reported as 0.611, the composite Z-score [1] is reported as -0.0775 (inactive) and the composite z-score [2] is reported as -0.219. It also gave a composite z-score [3] of -0.115, a composite z-score [4] of 0.0684 and a composite z-score [5] of -0.519. It also gave a composite z-score [6] of -0.377, a composite z-score (Sam68 (KHDRBS1)) of -0.704 and a composite z-score [7] of -0.535. For the same compound, the composite z-score [8] was -0.172, the composite z-score [9] was 0.339 and the composite z-score [10] was -0.351. For the same compound, the composite z-score [11] was -0.363, the composite z-score [12] was 0.167 and the composite z-score [13] was -0.382. The composite z-score [14] was -0.865, the z-score [15] was 0.45 and the composite z-score (Lefty1) was -0.632. For the same compound, the composite z-score [16] was 0.0312 and the z-score [17] was -0.846 (inactive).
